Assays:
[1] = target: Serine/threonine-protein kinase PAK 6 (Homo sapiens) (UniProt Q9NQU5); details: at 1 µM;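 also: values are mean percent inhibition of PAK6 kinase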
[2] = tested on: Tyrosine-protein kinase ABL1 (Homo sapiens), P00519 [E255K]; details: at 0.1 µM
[3] = tested on: Tyrosine-protein kinase ABL1 (Homo sapiens), P00519 [E255K]; details: at 1 µM
[4] = tested on: Tyrosine-protein kinase ABL1 (Homo sapiens), P00519 [H396P]; details: at 0.1 µM
[5] = tested on: Tyrosine-protein kinase ABL1 (Homo sapiens), P00519 [H396P]; details: at 1 µM
[6] = tested on: Tyrosine-protein kinase ABL1 (Homo sapiens), P00519 [M351T]; details: at 0.1 µM
[7] = tested on: Tyrosine-protein kinase ABL1 (Homo sapiens), P00519 [M351T]; details: at 1 µM
[8] = tested on: Tyrosine-protein kinase ABL1 (Homo sapiens), P00519 [Q252H]; details: at 0.1 µM
[9] = tested on: Tyrosine-protein kinase ABL1 (Homo sapiens), P00519 [Q252H]; details: at 1 µM
[10] = tested on: Tyrosine-protein kinase ABL1 (Homo sapiens), P00519 [T315I]; details: at 0.1 µM
[11] = tested on: Tyrosine-protein kinase ABL1 (Homo sapiens), P00519 [T315I]; details: at 1 µM
[12] = tested on: Tyrosine-protein kinase ABL1 (Homo sapiens), P00519 [Y253F]; details: at 0.1 µM
[13] = tested on: Tyrosine-protein kinase ABL1 (Homo sapiens), P00519 [Y253F]; details: at 1 µM
[14] = target: Tyrosine-protein kinase ABL1 (Homo sapiens) (UniProt P00519); details: at 0.1 µM
[15] = target: Tyrosine-protein kinase ABL1 (Homo sapiens) (UniProt P00519); details: at 1 µM
[16] = target: ALK tyrosine kinase receptor (Homo sapiens) (UniProt Q9UM73); details: at 0.1 µM
[17] = target: ALK tyrosine kinase receptor (Homo sapiens) (UniProt Q9UM73); details: at 1 µM
[18] = target: Tyrosine-protein kinase ABL2 (Homo sapiens) (UniProt P42684); details: at 0.1 µM
[19] = target: Tyrosine-protein kinase ABL2 (Homo sapiens) (UniProt P42684); details: at 1 µM
[20] = target: Tyrosine-protein kinase receptor UFO (Homo sapiens) (UniProt P30530); details: at 0.1 µM;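 also: values are mean percent inhibition of AXL from the GSK PKIS screen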
Chain of Tyrosine-protein kinase receptor UFO (Homo sapiens) (P30530 whole entry): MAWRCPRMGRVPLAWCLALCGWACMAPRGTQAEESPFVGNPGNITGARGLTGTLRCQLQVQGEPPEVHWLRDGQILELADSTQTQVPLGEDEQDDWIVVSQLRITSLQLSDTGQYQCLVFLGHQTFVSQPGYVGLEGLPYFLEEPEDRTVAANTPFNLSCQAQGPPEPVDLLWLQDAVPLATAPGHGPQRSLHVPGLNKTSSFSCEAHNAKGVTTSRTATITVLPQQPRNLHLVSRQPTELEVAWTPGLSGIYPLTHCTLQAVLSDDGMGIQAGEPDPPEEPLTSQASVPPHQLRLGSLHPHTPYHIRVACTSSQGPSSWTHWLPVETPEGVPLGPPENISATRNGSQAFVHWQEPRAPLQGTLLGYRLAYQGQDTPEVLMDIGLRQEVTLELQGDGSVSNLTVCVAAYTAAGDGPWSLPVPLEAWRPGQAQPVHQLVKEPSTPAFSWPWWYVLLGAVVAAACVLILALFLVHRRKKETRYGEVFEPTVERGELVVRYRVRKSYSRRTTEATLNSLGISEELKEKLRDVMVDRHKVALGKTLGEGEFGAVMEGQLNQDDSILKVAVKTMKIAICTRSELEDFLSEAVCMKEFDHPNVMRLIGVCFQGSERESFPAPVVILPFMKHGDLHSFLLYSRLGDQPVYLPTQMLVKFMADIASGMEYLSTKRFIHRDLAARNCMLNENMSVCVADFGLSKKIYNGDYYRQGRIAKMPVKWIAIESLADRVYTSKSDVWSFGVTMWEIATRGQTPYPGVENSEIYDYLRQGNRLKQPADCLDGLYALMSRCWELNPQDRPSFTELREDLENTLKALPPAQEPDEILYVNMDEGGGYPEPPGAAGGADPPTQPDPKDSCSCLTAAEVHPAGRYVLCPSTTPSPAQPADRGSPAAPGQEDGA

Chain of Serine/threonine-protein kinase PAK 6 (Homo sapiens) (Q9NQU5 whole entry, looked up): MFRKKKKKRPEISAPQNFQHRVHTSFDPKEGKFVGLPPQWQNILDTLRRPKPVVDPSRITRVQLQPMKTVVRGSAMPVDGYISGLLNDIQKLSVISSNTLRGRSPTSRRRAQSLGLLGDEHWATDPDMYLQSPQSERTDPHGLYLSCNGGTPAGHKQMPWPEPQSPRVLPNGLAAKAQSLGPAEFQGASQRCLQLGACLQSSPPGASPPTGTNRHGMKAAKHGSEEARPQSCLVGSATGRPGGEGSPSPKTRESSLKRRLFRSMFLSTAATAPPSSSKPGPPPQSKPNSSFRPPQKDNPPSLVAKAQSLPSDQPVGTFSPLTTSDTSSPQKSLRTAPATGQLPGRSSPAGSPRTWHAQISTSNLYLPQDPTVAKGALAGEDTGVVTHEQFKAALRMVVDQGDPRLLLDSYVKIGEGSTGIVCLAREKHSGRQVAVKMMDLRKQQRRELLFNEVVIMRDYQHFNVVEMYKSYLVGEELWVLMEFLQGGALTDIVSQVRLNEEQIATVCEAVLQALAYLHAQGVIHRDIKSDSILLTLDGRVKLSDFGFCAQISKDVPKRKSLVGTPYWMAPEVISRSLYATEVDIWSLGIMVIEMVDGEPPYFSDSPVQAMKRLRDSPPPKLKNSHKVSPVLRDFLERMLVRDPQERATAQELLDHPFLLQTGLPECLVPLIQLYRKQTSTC
Chain of Tyrosine-protein kinase ABL2 (Homo sapiens) (P42684 whole entry): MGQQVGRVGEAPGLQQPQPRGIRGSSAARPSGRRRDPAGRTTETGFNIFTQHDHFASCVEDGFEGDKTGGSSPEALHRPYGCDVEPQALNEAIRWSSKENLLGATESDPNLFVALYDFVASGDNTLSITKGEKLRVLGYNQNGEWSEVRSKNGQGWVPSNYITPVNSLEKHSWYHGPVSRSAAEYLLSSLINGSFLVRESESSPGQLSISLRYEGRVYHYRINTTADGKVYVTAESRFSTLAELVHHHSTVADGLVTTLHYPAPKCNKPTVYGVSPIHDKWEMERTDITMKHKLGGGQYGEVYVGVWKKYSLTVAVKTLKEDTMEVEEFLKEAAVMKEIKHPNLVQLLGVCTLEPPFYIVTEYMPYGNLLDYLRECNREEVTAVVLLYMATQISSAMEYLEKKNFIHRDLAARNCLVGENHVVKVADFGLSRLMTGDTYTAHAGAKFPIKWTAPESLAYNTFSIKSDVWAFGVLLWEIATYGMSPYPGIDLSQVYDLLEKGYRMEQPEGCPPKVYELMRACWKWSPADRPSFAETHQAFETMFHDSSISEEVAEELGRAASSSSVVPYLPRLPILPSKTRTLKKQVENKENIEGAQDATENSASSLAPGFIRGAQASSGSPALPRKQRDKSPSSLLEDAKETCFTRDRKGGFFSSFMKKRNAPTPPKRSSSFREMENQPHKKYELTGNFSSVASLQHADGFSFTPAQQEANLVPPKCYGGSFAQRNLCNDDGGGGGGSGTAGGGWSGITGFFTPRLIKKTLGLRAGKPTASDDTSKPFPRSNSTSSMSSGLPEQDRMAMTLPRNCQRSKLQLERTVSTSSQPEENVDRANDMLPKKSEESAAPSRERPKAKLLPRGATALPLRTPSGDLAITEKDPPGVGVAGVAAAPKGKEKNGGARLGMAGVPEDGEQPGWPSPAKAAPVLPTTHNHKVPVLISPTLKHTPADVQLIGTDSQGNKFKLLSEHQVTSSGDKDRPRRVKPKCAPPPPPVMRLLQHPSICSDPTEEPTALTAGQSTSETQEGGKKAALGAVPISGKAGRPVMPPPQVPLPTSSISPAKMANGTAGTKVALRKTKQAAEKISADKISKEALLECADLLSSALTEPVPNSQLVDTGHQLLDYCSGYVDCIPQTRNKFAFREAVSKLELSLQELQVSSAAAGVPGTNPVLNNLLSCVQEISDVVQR
Chain of ALK tyrosine kinase receptor (Homo sapiens) (Q9UM73 19-1620 limits assumed): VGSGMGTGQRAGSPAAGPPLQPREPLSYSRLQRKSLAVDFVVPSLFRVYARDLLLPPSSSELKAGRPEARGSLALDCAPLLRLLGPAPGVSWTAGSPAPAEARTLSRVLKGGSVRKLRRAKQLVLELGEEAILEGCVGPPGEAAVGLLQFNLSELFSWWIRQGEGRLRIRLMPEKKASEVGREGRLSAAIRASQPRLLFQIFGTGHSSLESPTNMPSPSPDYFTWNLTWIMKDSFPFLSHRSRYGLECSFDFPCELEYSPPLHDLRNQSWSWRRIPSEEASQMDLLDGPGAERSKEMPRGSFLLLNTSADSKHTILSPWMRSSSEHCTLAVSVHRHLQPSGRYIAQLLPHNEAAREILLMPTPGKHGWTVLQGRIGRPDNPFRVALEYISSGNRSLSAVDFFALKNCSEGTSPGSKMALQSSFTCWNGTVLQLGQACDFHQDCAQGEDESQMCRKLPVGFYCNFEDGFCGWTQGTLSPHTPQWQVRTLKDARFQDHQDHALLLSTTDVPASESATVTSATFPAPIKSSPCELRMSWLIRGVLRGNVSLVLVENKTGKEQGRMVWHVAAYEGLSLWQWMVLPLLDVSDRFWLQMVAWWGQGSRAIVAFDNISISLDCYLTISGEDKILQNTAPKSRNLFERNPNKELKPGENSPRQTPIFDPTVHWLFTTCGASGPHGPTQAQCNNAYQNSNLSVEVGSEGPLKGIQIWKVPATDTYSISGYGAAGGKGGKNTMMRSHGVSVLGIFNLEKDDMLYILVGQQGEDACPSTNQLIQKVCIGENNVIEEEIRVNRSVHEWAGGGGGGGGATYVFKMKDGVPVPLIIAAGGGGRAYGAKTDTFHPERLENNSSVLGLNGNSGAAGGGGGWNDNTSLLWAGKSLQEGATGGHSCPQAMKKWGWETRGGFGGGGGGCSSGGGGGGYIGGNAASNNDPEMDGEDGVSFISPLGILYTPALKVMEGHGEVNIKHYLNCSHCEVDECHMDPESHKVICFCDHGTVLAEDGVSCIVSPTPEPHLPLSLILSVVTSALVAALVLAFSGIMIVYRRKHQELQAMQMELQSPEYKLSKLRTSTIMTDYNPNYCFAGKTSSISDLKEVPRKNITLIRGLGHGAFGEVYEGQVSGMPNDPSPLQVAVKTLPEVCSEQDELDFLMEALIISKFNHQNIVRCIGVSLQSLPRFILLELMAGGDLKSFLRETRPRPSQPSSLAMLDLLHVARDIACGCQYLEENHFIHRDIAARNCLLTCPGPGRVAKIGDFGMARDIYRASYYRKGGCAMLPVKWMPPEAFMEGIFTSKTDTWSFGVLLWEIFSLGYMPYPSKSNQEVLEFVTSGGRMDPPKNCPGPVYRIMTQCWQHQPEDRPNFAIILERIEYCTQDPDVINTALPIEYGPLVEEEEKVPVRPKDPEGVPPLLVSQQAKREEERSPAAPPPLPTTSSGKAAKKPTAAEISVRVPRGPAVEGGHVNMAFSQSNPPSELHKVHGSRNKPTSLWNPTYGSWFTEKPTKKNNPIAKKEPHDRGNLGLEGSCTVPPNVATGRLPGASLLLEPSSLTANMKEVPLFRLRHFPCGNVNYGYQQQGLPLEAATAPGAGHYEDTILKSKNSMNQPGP

**Q.** What does the source list for `CCCN1CCC(Oc2cc(Nc3nc(Nc4cccc(F)c4C(N)=O)c4cc[nH]c4n3)c(OC)cc2Cl)CC1`?
**A.** inhibition [1]: 6.18%; inhibition [2]: -0.41%; inhibition [3]: 2.46%; inhibition [4]: 0.38%; inhibition [5]: 2.29%; inhibition [6]: 2.95%; inhibition [7]: 2.4%; inhibition [8]: 0.68%; inhibition [9]: 5.93%; inhibition [10]: 1.91%; inhibition [11]: 1.37%; inhibition [12]: 1.12%; inhibition [13]: 3.82%; inhibition [14]: 4.76%; inhibition [15]: 10.1%; inhibition [16]: 55.7%; inhibition [17]: 78.2%; inhibition [18]: 4.89%; inhibition [19]: 12.3%; inhibition [20]: 5.22%

**Q.** For `COc1cc2ncn(-c3cc(OCc4ccccc4Cl)c(C(N)=O)s3)c2cc1OC`, which inhibition [1] is on record?
**A.** -7.5%

**Q.** What about the inhibition [2] of the same compound?
**A.** 1.52%

**Q.** What about the inhibition [3] of the same compound?
**A.** 21.7%

**Q.** And the inhibition [4]?
**A.** 6.52%

**Q.** What about the inhibition [5] of the same compound?
**A.** 31.1%

**Q.** What about the inhibition [6] of the same compound?
**A.** 4.21%

**Q.** And the inhibition [7]?
**A.** 32.3%

**Q.** What about the inhibition [8] of the same compound?
**A.** 5.23%

**Q.** And the inhibition [9]?
**A.** 28.2%

**Q.** And the inhibition [10]?
**A.** 3.9%

**Q.** And the inhibition [11]?
**A.** 27.1%

**Q.** And the inhibition [12]?
**A.** 4.62%

**Q.** What about the inhibition [13] of the same compound?
**A.** 32.7%

**Q.** What about the inhibition [14] of the same compound?
**A.** 3.59%

**Q.** And the inhibition [15]?
**A.** 32.2%

**Q.** And the inhibition [16]?
**A.** 1.53%

**Q.** What about the inhibition [17] of the same compound?
**A.** 5.8%

**Q.** What about the inhibition [18] of the same compound?
**A.** 1.8%

**Q.** What about the inhibition [19] of the same compound?
**A.** 21.1%

**Q.** What about the inhibition [20] of the same compound?
**A.** 0.24%

**Q.** Which results are given for `Cc1ccc(NC(=O)c2ccnc(N3CCCC3)c2)cc1-c1ccc(C(=O)NCC2CC2)cc1`?
**A.** inhibition [1]: -7.72%; inhibition [2]: 1.9%; inhibition [3]: 5.48%; inhibition [4]: 3%; inhibition [5]: 2.43%; inhibition [6]: 0.54%; inhibition [7]: 9.12%; inhibition [8]: 2.92%; inhibition [9]: 12.4%; inhibition [10]: 0.94%; inhibition [11]: 2.61%; inhibition [12]: 2.64%; inhibition [13]: 3.85%; inhibition [14]: -0.85%; inhibition [15]: 4.81%; inhibition [16]: 0.36%; inhibition [17]: 5.33%; inhibition [18]: -0.85%; inhibition [19]: 7.46%; inhibition [20]: -7.11%

**Q.** Which results are given for `CN1CCC(C(=O)Nc2n[nH]c3nnc(-c4ccccc4)cc23)CC1`?
**A.** inhibition [1]: -6.17%; inhibition [2]: 1.81%; inhibition [3]: 6.11%; inhibition [4]: 4.23%; inhibition [5]: 4.8%; inhibition [6]: 2.25%; inhibition [7]: 1.61%; inhibition [8]: 3.6%; inhibition [9]: 3.36%; inhibition [10]: 3.4%; inhibition [11]: 5.74%; inhibition [12]: 1.97%; inhibition [13]: 5.41%; inhibition [14]: 2.03%; inhibition [15]: 4.42%; inhibition [16]: 2.9%; inhibition [17]: 6.61%; inhibition [18]: 0.96%; inhibition [19]: 2.58%; inhibition [20]: -5.95%

**Q.** How did the inhibition [1] turn out when `COc1ccc2cc(-c3c(-c4ccncc4)nc(-c4ccc([S+](C)[O-])cc4)n3C)ccc2c1` (stereo not given) was run?
**A.** -0.4%

**Q.** And the inhibition [2]?
**A.** 2.75%

**Q.** And the inhibition [3]?
**A.** 1.85%

**Q.** And the inhibition [4]?
**A.** 0.68%

**Q.** And the inhibition [5]?
**A.** 3.52%

**Q.** What about the inhibition [6] of the same compound?
**A.** 0.25%

**Q.** And the inhibition [7]?
**A.** 2.54%

**Q.** And the inhibition [8]?
**A.** 1.22%

**Q.** What about the inhibition [9] of the same compound?
**A.** 5.05%

**Q.** And the inhibition [10]?
**A.** 1.07%

**Q.** What about the inhibition [11] of the same compound?
**A.** 12.1%

**Q.** And the inhibition [12]?
**A.** 1.26%

**Q.** What about the inhibition [13] of the same compound?
**A.** 4.12%

**Q.** And the inhibition [14]?
**A.** 2.44%

**Q.** And the inhibition [15]?
**A.** 8.87%

**Q.** What about the inhibition [16] of the same compound?
**A.** 1.63%

**Q.** What about the inhibition [17] of the same compound?
**A.** 3.57%

**Q.** And the inhibition [18]?
**A.** 2.63%

**Q.** And the inhibition [19]?
**A.** 9.3%

**Q.** What about the inhibition [20] of the same compound?
**A.** -6.33%

**Q.** With `O=C1NC(=O)C(c2ccc(Cl)cc2)=C1Nc1ccc(Cl)c(C(=O)O)c1` as the compound, how does the inhibition [1] read?
**A.** -0.68%

**Q.** What about the inhibition [2] of the same compound?
**A.** 2.02%

**Q.** What about the inhibition [3] of the same compound?
**A.** -2.33%

**Q.** What about the inhibition [4] of the same compound?
**A.** -0.65%

**Q.** And the inhibition [5]?
**A.** 1.82%

**Q.** And the inhibition [6]?
**A.** 1.3%

**Q.** What about the inhibition [7] of the same compound?
**A.** 4.53%

**Q.** What about the inhibition [8] of the same compound?
**A.** 1.18%

**Q.** And the inhibition [9]?
**A.** 1.68%

**Q.** And the inhibition [10]?
**A.** 0.69%

**Q.** What about the inhibition [11] of the same compound?
**A.** 3%

**Q.** And the inhibition [12]?
**A.** 2.01%

**Q.** And the inhibition [13]?
**A.** 0.85%

**Q.** And the inhibition [14]?
**A.** -0.85%

**Q.** And the inhibition [15]?
**A.** 7.52%

**Q.** What about the inhibition [16] of the same compound?
**A.** -2.28%

**Q.** What about the inhibition [17] of the same compound?
**A.** -1.12%

**Q.** What about the inhibition [18] of the same compound?
**A.** -0.74%

**Q.** And the inhibition [19]?
**A.** 7.37%

**Q.** What about the inhibition [20] of the same compound?
**A.** 2.69%

**Q.** `Cc1cc(O)cc(C)c1/C=C/c1cncc(-c2nn[nH]n2)c1` was tested. Which inhibition [1] did it give?
**A.** -4.74%

**Q.** And the inhibition [2]?
**A.** 17.8%

**Q.** And the inhibition [3]?
**A.** 79.3%

**Q.** What about the inhibition [4] of the same compound?
**A.** 21.5%

**Q.** And the inhibition [5]?
**A.** 79.8%

**Q.** What about the inhibition [6] of the same compound?
**A.** 17.1%

**Q.** And the inhibition [7]?
**A.** 79.9%

**Q.** What about the inhibition [8] of the same compound?
**A.** 23.1%

**Q.** And the inhibition [9]?
**A.** 81.6%

**Q.** What about the inhibition [10] of the same compound?
**A.** 2.2%

**Q.** What about the inhibition [11] of the same compound?
**A.** 8.36%

**Q.** What about the inhibition [12] of the same compound?
**A.** 31.5%

**Q.** What about the inhibition [13] of the same compound?
**A.** 86.1%

**Q.** And the inhibition [14]?
**A.** 12.4%

**Q.** What about the inhibition [15] of the same compound?
**A.** 71.1%

**Q.** What about the inhibition [16] of the same compound?
**A.** -0.37%

**Q.** And the inhibition [17]?
**A.** 4.03%

**Q.** And the inhibition [18]?
**A.** 19.9%

**Q.** And the inhibition [19]?
**A.** 68.6%

**Q.** And the inhibition [20]?
**A.** -8.81%

Reference: ChEMBL document CHEMBL1961873, “Compounds: GSK PKIS; Assays: Nanosyn kinase panel” (2012)
